Source: PubChem BioAssay
This is a sample that favours compounds with a hit; in the whole collection about 2.9% have one here.
GLP1R inv ag: inverse agonists of human GLP-1 receptor; AID 624417; 1.6% of 410,000 active; Potency, µM (doses to about 38.3 µM), inactives show top-dose activity change, negative = inhibition, usual class: inhibitors; HEK293 GLP-1R CRE-luciferase, luminescence, 24 h; GLP-1R form is constitutively active; P43220; note: potency is the fitted concentration of half-maximal effect; % is set by controls: 0 for no effect and ±100 for the full control effect; nearly all actives have a fitted effect of over 55% in size
Target sequence (P43220 whole entry, looked up): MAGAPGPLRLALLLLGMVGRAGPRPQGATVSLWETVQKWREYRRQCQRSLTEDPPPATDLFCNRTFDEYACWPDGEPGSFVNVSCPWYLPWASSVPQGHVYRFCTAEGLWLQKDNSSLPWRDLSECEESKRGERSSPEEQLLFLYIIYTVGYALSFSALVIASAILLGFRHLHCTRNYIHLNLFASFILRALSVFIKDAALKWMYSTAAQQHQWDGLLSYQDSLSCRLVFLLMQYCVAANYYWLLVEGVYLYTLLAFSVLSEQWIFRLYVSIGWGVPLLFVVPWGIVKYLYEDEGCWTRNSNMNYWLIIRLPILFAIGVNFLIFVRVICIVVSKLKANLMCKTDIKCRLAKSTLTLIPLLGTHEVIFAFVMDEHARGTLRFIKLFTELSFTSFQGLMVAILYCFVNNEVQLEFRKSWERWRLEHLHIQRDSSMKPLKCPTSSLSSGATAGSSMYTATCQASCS
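HEK293 cells stably co-expressing constitutively active GLP-1R and a cAMP-responsive luciferase reporter were seeded in DMEM with 10% Nu serum, given compounds after 12 h, and incubated 24 h at 37 deg C. Luminescence was then read.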
LDHA block: blocks human lactate dehydrogenase A; P00338; purified LDHA, NADH/diaphorase-resazurin fluorescence; stronger effect = lower value; activity change, % (values are at about 110 or 230 µM); 0.15% of 480,000 active; in the data active = activity change below about -30%; inconclusive = mostly about -25% to -30%;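 note: plate controls were DMSO wells for no effect and wells without enzyme for full effect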
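LDH5 2 nM; NADH 0.06 mM, pyruvate 0.2 mM; 200 mM Tris pH 7.4, EDTA, Tween-20; 5 min RT. Detection: diaphorase 0.133 mg/mL + resazurin 37 µM, fluorescence ex540/em590 at 0 and 20 min; normalized to enzyme-free and DMSO wells.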
GLP1R ag: GLP-1 receptor (human) agonism. P43220. HEK293 GLP-1R CRE-luciferase, luminescence, 4-6 h; cells express a hypersensitive GLP-1R form. AID 624172. Potency, µM (titrated, usually from 45.6 µM), inactives show at the top dose activation, most hits filed as activators. 0.007% of 380,000 active; note: potency is the fitted concentration of half-maximal effect; % of control where 0% means no effect
ClpP mod: qHTS Assay for Activators of ClpP; ATP-dependent Clp protease proteolytic subunit (Bacillus subtilis (strain 168)), P80244; purified B. subtilis ClpP, FRET peptide cleavage, 20 min; Potency, µM (highest dose often 57.5 µM), without a hit: top-dose activity change, negative = active; 1.9% of 340,000 active; active = well fitted falling curve with a large enough effect; inconclusive = small, poorly fitted or top-dose-only effect; inactive = no such curve, though single readings can be large or run the other way; note: potency is the fitted concentration of half-maximal effect; the source files actives as falling curves though it sought activators and does not explain the sign; nearly all actives have a fitted effect of over 65% in size
Target sequence (P80244 whole entry, looked up): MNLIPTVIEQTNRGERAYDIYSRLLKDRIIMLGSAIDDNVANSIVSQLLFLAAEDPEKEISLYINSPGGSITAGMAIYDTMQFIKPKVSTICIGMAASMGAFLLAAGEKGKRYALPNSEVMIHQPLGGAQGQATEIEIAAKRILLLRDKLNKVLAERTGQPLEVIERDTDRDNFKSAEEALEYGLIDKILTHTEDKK
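Buffer: 100 mM Tris/HCl pH8, 100 mM KCl, 0.05% low protease BSA, 2.5% glycerol, 0.01% Tween-20. ClpP 10 microg/mL final; 20 min RT; delta FRET normalized to ADEP and DMSO controls.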
HEK293 tox: cytotoxicity counter-screen for GLP-1 receptor inverse agonists | HEK293 cAMP-luciferase reporter cells, luminescence, 24 h | Potency, µM (highest dose often 38.3 µM), for inactives: at the highest dose activity change, negative = inhibition, hits mostly inhibitors | 0.13% of 410,000 active;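 note: loss of luciferase light is scored as toxicity; potency is the fitted concentration of half-maximal effect; % is set by controls: 0 for no effect and ±100 for the full control effect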
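To flag toxic compounds, the library was rerun on cells for 24 hr at 37 deg C and 5% CO2. Viability-linked luminescence was captured 12 min after adding luciferase detection reagent.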
p53 reactivator: re-activators of mutant p53 | Potency, µM (highest dose often 92.2 µM), without a hit: at the highest dose activity change, positive = activation, hits mostly activators | 0.063% of 320,000 active | AID 504706 | H1299 p53-A138V BP100-luciferase reporter, luminescence, 24 h; note: potency is the fitted concentration of half-maximal effect; % of control where 0% means no effect; nearly all actives have a fitted effect of over 45% in size
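p53-null H1299 cells stably carrying temperature-sensitive p53-A138V and a BP100-luciferase reporter were pinned with compounds (4-point, 1:5 series) and held 24 hrs at 37 deg C. Luminescence was read 10 min after detection reagent.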
ClpP validation: inhibits B. subtilis ClpP protease, hit validation; shares compounds with ClpP mod; purified B. subtilis ClpP, FRET-FV substrate cleavage, 20 min; Potency, µM (series often up to 57.5 µM), inactives show at the top dose activity change, negative = inhibition, hits mostly inhibitors; 40% of 470 active; note: potency is the fitted concentration of half-maximal effect; % is set by controls: 0 for no effect and ±100 for the full control effect; nearly all actives have a fitted effect of over 70% in size
Active calls of the source: *. Unless noted, calls come from the whole dose curve; as a rule, active = well fitted curve in the direction sought with a large enough effect; inconclusive = small, poorly fitted or top-dose-only effect, or another doubt; inactive = no such curve, though single readings can be large; an effect the other way counts as inactive or inconclusive.

Results for O=c1oc2ccccc2cc1-c1nnc(-c2cccc(Br)c2)o1 ?
GLP1R inv ag: 0%; LDHA block: -6; GLP1R ag: -12%; ClpP mod: 0.71µM*; HEK293 tox: -25%; p53 reactivator: 10%; ClpP validation: inconclusive

Results for c1ccc(C(c2ccccc2)c2noc(CN3CCN(C4CCCC4)CC3)n2)cc1 ?
GLP1R inv ag: 13µM*; LDHA block: -1; GLP1R ag: 6%; ClpP mod: 0%; HEK293 tox: 0%; p53 reactivator: 23%

Results for COc1cc(-c2nc(-c3ccccc3)c(-c3ccc(F)cc3)[nH]2)cc2c1OCO2 ?
GLP1R inv ag: inconclusive; LDHA block: -8; GLP1R ag: -12%; ClpP mod: 10µM*; HEK293 tox: 15%; p53 reactivator: -2%; ClpP validation: 22µM*

How did Cc1cccc(N2CN(Cc3cccnc3)CNC2=S)c1 do in these assays?
GLP1R inv ag: -9%; LDHA block: -3; GLP1R ag: 1%; ClpP mod: -2%; HEK293 tox: -1%; p53 reactivator: 1%

What do the screens show for `COc1cc(OC)cc(C(=O)NCCCNC(=O)c2nc3ccccc3c(=O)[nH]2)c1`?
LDHA block: -1

What do the screens show for `Cc1cc(C)cc(NS(=O)(=O)c2csc(C(N)=O)c2)c1`?
GLP1R inv ag: -10%; LDHA block: -17; GLP1R ag: 9%; HEK293 tox: -2%; p53 reactivator: -2%

How did Cc1ccc[n+](CC(=O)c2ccc(Cl)cc2)c1 do in these assays?
GLP1R inv ag: 15%; LDHA block: 5; GLP1R ag: 0%; ClpP mod: 1%; HEK293 tox: 7%

How did CCOC(=O)CNC(=O)CSc1nc(N)cc(N)n1 do in these assays?
GLP1R inv ag: -1%; LDHA block: -2; GLP1R ag: -3%; ClpP mod: -3%; HEK293 tox: -24%; p53 reactivator: -7%

Results for O=C(Nc1ccnc(-c2cccnc2)n1)c1ccccc1Cl ?
GLP1R inv ag: 55%; LDHA block: -6; GLP1R ag: -2%; ClpP mod: 7%; HEK293 tox: 3%; p53 reactivator: -16%

How did CCOC(=O)c1oc2ccccc2c1NC(=O)COc1cccc(OC)c1 do in these assays?
GLP1R inv ag: 23%; LDHA block: 0; GLP1R ag: 3%; ClpP mod: 48%; HEK293 tox: -4%; p53 reactivator: -1%; ClpP validation: 19µM*

Results for Cc1c(C(=O)N2CCOCC2)sc2ncn(CC(=O)N3CCC(C)CC3)c(=O)c12 ?
GLP1R inv ag: -5%; LDHA block: -6; GLP1R ag: -3%; ClpP mod: 3.2µM*; HEK293 tox: 7%; p53 reactivator: -3%; ClpP validation: -1%

Results for Cc1ccc(NC(=O)c2ccc(-c3ccccc3)s2)cc1 ?
GLP1R inv ag: -11%; LDHA block: -12; ClpP mod: 47%; HEK293 tox: -1%; ClpP validation: -9%

How did CC(C)Sc1nc2c(c(=O)[nH]c(=O)n2C)n1Cc1ccc(Cl)cc1 do in these assays?
GLP1R inv ag: 83%; LDHA block: -1; GLP1R ag: inconclusive; ClpP mod: 0%; HEK293 tox: 6%; p53 reactivator: -13%

Results for COc1ccc(-c2[nH]c(-c3ccc4c(c3)OCO4)nc2-c2ccccc2)cc1 ?
GLP1R inv ag: 1.8µM*; LDHA block: 5; GLP1R ag: -10%; ClpP mod: 2.5µM*; HEK293 tox: inconclusive; p53 reactivator: 1%; ClpP validation: 24µM*

What do the screens show for `O=C(Nc1ccccc1Cl)N1CCN(c2ccccn2)CC1`?
GLP1R inv ag: -5%; LDHA block: 0; GLP1R ag: -7%; ClpP mod: 22µM*; HEK293 tox: -11%; p53 reactivator: 6%

How did O=C(Cn1c2ccccc2c2nc3n(c(=O)c21)CCS3)Nc1ccccc1C(F)(F)F do in these assays?
GLP1R inv ag: -17%; LDHA block: 0; GLP1R ag: 0%; HEK293 tox: -3%; p53 reactivator: 0%

Results for Cn1nc(C(=O)NC2CCCCC2)c2c1-c1ccccc1SC2 ?
GLP1R inv ag: -18%; LDHA block: -6; GLP1R ag: -2%; ClpP mod: -1%; HEK293 tox: 0%

What do the screens show for `Cc1cc(N2CCCCC2)nc2ccc(NC(=O)c3ccc(F)cc3)cc12`?
GLP1R inv ag: inconclusive; LDHA block: -2; GLP1R ag: 1%; ClpP mod: 23%; HEK293 tox: -11%; ClpP validation: -8%

Results for CCC(O)C1CCN(C(=O)c2ccc(OC3CCN(Cc4ccccn4)CC3)cc2)CC1 (configuration not stated) ?
GLP1R inv ag: -1%; LDHA block: -1; GLP1R ag: 6%; ClpP mod: 0%; HEK293 tox: -7%; p53 reactivator: 0%

Results for COc1cccc(-c2sc3ccc(OC)cc3c2-c2cc(F)cc(OC)c2)c1 ?
GLP1R inv ag: inconclusive; LDHA block: 0; GLP1R ag: -4%; ClpP mod: inconclusive; HEK293 tox: 9%; p53 reactivator: 17%

How did c1ccc2nc(-c3nc4ccccc4o3)ccc2c1 do in these assays?
GLP1R inv ag: -1%; LDHA block: -4; GLP1R ag: -21%; ClpP mod: 8.9µM*; HEK293 tox: 6%; p53 reactivator: 8%; ClpP validation: 22µM*

What do the screens show for `O=C(COc1coc(CN2CCN(c3ccccc3F)CC2)cc1=O)Nc1ccccc1`?
GLP1R inv ag: 9%; LDHA block: -13; GLP1R ag: 11%; HEK293 tox: 8%; p53 reactivator: 5%

What do the screens show for `CNc1nc(-c2ccc3c(c2)CCN3C(=O)CC(C)(C)C)c(C)s1`?
GLP1R inv ag: inconclusive; LDHA block: 1; GLP1R ag: -2%; ClpP mod: -3%; HEK293 tox: 0%; p53 reactivator: -2%
